Bioassay records deposited in PubChem by National Center for Advancing Translational Sciences (NCATS).
AMA1-RON2 inh = AMA1-RON2 (P. falciparum) interaction inhibition. AlphaScreen AMA1-biotinylated RON2 peptide binding. Potency, µM (doses to about 58.2 µM), inactives show at the highest dose activity change, negative = inhibition, hits mostly inhibitors. actives 0.2% (n = 360,000). AID 720542;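 also: 0% = vehicle wells and -100% = peptide control; nearly all actives have a fitted effect of over 45% in size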
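AMA1 (3D7) with his tag at 25 nM final met compounds first, then biotinylated RON2 peptide at 25 nM; detection used donor plus acceptor beads, 10 µg/mL apiece, read by AlphaScreen after 30 min at room temperature.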
VACV Venus inh = vaccinia inhibition (Venus reporter) | actives 0.46% (n = 330,000) | Vaccinia virus Venus reporter expression, fluorescence | AID 720580 | Potency, µM (doses to about 36.5 µM), without a hit: at the highest dose activity change, negative = inhibition, actives largely listed as inhibitors; calls by dose curve; tested in A549 cells; also: nearly all actives have a fitted effect of over 30% in size
LmPK inhibitor = inhibitors of Leishmania mexicana pyruvate kinase; Q27686; purified LmPK, Kinase-Glo ATP luminescence, 1 h; Potency, µM (highest dose often 57.5 µM), without a hit: top-dose activity change, negative = inhibition, most hits filed as inhibitors; actives 0.37% (n = 290,000); AID 1721
Target sequence (Q27686 whole entry, looked up): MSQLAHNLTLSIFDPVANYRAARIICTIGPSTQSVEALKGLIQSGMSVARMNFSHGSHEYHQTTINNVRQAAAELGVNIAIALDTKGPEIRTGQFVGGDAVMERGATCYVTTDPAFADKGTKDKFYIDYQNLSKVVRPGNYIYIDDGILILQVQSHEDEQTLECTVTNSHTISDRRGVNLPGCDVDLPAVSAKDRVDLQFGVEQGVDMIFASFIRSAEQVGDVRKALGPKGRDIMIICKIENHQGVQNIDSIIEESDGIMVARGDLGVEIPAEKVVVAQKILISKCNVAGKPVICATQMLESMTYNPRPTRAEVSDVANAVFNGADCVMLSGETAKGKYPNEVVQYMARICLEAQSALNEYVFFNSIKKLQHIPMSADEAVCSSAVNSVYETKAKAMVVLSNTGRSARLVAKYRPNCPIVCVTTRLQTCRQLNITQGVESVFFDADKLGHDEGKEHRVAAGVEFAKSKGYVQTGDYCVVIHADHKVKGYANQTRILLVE
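Purified LmPK (0.1 nM) converted ADP (0.1 mM) to ATP with PEP (0.5 mM) in imidazole buffer pH 7.2 with KCl and MgCl2, 1 h at room temperature. ATP was read by Kinase-Glo luminescence; data normalized to uninhibited and no-enzyme controls.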
RE007 growth inh = less growth of the S. pombe RE007 Vpr strain. Potency, µM (top dose mostly 92.2 µM), for inactives: top-dose activity change, negative = less growth, actives largely listed as inhibitors. actives 0.21% (n = 360,000). S. pombe RE007 Vpr strain, BacTiter-Glo ATP luminescence, 24 h; active = well fitted falling curve with a large enough effect; inconclusive = small, poorly fitted or top-dose-only effect; inactive = no such curve, though single readings can be large or run the other way; also: nearly all actives have a fitted effect of over 50% in size
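Fission yeast strain RE007, carrying one chromosomally integrated HIV-1 vpr copy, was seeded at OD 0.01 in PMG+AL medium with 23 nL pinned compound. After 24 h at 30 °C and 99% humidity, viability was read by BacTiter-Glo luminescence.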
Tb PYK inh = inhibitors of Trypanosoma brucei pyruvate kinase. Q57TT1. TbPYK enzyme, Kinase-Glo Plus ATP luminescence, 45 min. Potency, µM (top dose mostly 76.8 µM), inactives show at the top dose activity, negative = inhibition, most hits filed as inhibitors. actives 0.12% (n = 410,000). AID 624173; also: nearly all actives have a fitted effect of over 50% in size
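T. brucei PYK with substrate was exposed to pin-transferred compounds across a concentration series, then started with 130 uM ADP (final). After 45 min at room temperature, Kinase-Glo Plus luminescence was read, normalized and curve-fitted.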
Vaccinia mCherry = inhibitors of vaccinia virus infection (mCherry reporter signal); Vaccinia virus mCherry reporter infection, fluorescence; Potency, µM (highest dose often 36.5 µM), for the others: at the top dose activity change, negative = inhibition, usual class: inhibitors; actives 0.63% (n = 310,000); AID 720579; calls by dose curve; tested in A549 cells; also: nearly all actives have a fitted effect of over 35% in size
Numbers without * were called inactive; i = inactive; ? = inconclusive; / = not tested or not shown; ! = a repeat was not active; [ ] = remark or other dose. Shown are actives, neighbours in structure and some others; about 1.3% of the full set was active somewhere. Unless noted, calls follow the shape of the dose curve; as a rule, active = well fitted curve in the direction sought with a large enough effect; inconclusive = small, poorly fitted or top-dose-only effect, or another doubt; inactive = no such curve, though single readings can be large; an effect the other way counts as inactive or inconclusive. Unless noted, % is scaled to controls: 0 for no effect and ±100 for the full control effect; potency is read from the fitted curve at half-maximal effect.

SMILES | AMA1-RON2 inh | VACV Venus inh | LmPK inhibitor | RE007 growth inh | Tb PYK inh | Vaccinia mCherry
CSC1=NSC2=NC(=O)/C(=C/c3coc4ccc(O)cc4c3=O)C(=N)N12 | 8% | 27% | 2% | -1% | -20% | -4%
O=c1c(Cl)c(N2CCCCC2)cnn1-c1nc2ccccc2[nH]1 | 14% | / | 14µM* | -14% | ? | /
CCn1c(-c2ccccc2F)nc2cc(C(=O)NCc3ccc(C)o3)cc(NC(C)=O)c21 | / | -15% | / | / | / | i
Cc1nn(C)cc1CN1CCOc2ccc(CN3CCC(Oc4cccnc4)CC3)cc2C1 | / | -9% | / | / | / | -14%
Cc1ccc2nc(N(CCCN(C)C)C(=O)c3ccc4ncsc4c3)sc2c1 | -3% | -20% | 2% | 4% | 25µM* | -11%
CN(Cc1cnc2nc(N)nc(N)c2n1)c1ccc(C(=O)N[C@@H](CCC(=O)O)C(=O)O)cc1 | 3% | 3.2µM* | / | -3%[18.4 µM] | -7% | 1µM*!
COc1ccc(C(=O)NCCc2nnc3n2CCN(CC2CC=CCC2)CC3)cc1 (centres undefined) | / | -8% | / | / | / | -22%
CN1c2ccsc2/C(=N/NC(=O)c2c(F)cccc2F)CS1(=O)=O | 100% | -13% | 6% | 4% | -7% | i
COc1cc(CN2c3ccc(Br)cc3C(=O)CS2(=O)=O)cc(OC)c1 | / | -11% | / | / | / | -2%
COc1ccc(-c2n[nH]c(=S)n2-c2ccc(C)cc2C)cc1 | 62% | / | -2% | 7% | 18µM* | /
Cc1cc(O)c(Oc2cc(C)cc(O)c2O)c(O)c1 | 4.5µM* | -10% | -8% | 3% | -23% | -14%
CCN(c1ccccc1)c1nc(N)nc(C#N)n1 | / | -9% | / | / | / | -19%
O=C(NCCO)c1cn(C2CCN(Cc3c(F)cccc3Cl)CC2)nn1 | / | -4% | / | / | / | -4%
Cc1ccc(/C=N/N2CCN(Cc3ccccc3)CC2)cc1 | 13µM* | -17% | 8% | -12% | -9% | -19%
Cc1cc(C)cc(NC(=O)/C(C#N)=C/c2cn(CC(=O)NCc3ccco3)c3ccccc23)c1 | 3% | 5.6µM* | 2% | 9% | -4% | ?
Cc1ccc(-c2n[nH]c(=S)n2-c2ccccc2)cc1 | 20% | -7% | ? | 18% | ? | -14%
CSC1=NSC2=NC(=O)/C(=C/c3coc4ccccc4c3=O)C(=N)N12 | 10% | 7% | 0% | 40µM* | -11% | -22%
Oc1[nH]c(=S)sc1C=C1N=c2ccccc2=N1 | 19% | -3% | 16µM* | 4% | ? | i
COc1cccc(N2C(=O)CC(N3CCC(c4nc5ccccc5[nH]4)CC3)C2=O)c1 (centres undefined) | 21% | -7% | -4% | 35µM* | -6% | -15%
C=CC(=O)N1C/C=C\C(c2ccc(OC)cc2)N(Cc2ccc(F)cc2)C(=O)C1 (centres undefined) | 3% | 0.89µM* | 2% | -2% | -4% | ?
COc1cc(/C=N/N2CCN(Cc3ccc(C)cc3)CC2)cc(OC)c1O | -21% | / | -3% | 14% | 14µM* | /
COc1cc(=O)n2c(c1C(=O)NCc1ccco1)CCN(Cc1ccc3ccccc3c1)CC2 | / | -12% | / | / | / | i
CCOc1ccc(-c2ccc(SC)nn2)cc1 | -8% | -1% | 5µM* | ? | ? | -8%
COc1ccccc1-n1c(-c2ccccc2)c[nH]c1=S | 62% | / | 11µM* | 8% | ? | /
CN(C)c1ccc(/C=C2/C[N+](C)(C)C/C(=C/c3ccc(N(C)C)cc3)C2=O)cc1 | 22µM* | 278% | / | ? | -27% | 13%
Cc1c(C(=O)N2CCC(Cc3ccccc3)CC2)sc2ncnc(NCc3ccccn3)c12 | / | -16% | / | / | / | -24%
Cc1cccc(Nc2nc(N)c([N+](=O)[O-])c(N3CC(C)CC(C)C3)n2)c1 (centres undefined) | -20% | ? | -1% | -26% | 8% | 20µM*
Cc1ncc2c(c1CNC(=O)c1ccc3c(c1)OCO3)CCN(C(=O)/C=C/c1ccccc1Cl)C2 | / | -8% | / | / | / | -8%
Cc1ccccc1OCCNc1cc(N2CCN(CCO)CC2)ccc1[N+](=O)[O-] | 12%[2.32 µM] | ? | 5% | -15% | -8% | ?
